Laboratory results: PubChem BioAssay (NCI)
This is part of a sample that, as a whole, favours compounds with a hit. Of some 83,000 tested, about 20% had one in any assay.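 Step 1: grow cells in 96-well plates. Step 2: add test compound at a single concentration. Step 3: incubate 48 h. Step 4: record percent growth.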 A number with no mark means an inactive call. Active and inactive are the calls of the source. How the source made its calls: active means growth percent below 10; inactive means the rest.

Key:
Assay in all cases: NCI-60 one-dose screen, 48 h (100 = growth as untreated, 0 = no growth, -100 = all killed)
Details in all cases: 10 µM unless noted
DU-145 prostate = test system: DU-145 prostate
K-562 leukemia = test system: K-562 leukemia
MALME-3M melanoma = test system: MALME-3M melanoma
MDA-MB-231 breast = test system: MDA-MB-231 breast
RXF 393 renal = test system: RXF 393 renal
SF-268 CNS = test system: SF-268 CNS
SF-295 CNS = test system: SF-295 CNS
UACC-257 melanoma = test system: UACC-257 melanoma
M14 melanoma = test system: M14 melanoma
HCT-15 colon = test system: HCT-15 colon
HT29 colon = test system: HT29 colon
SNB-75 CNS = test system: SNB-75 CNS
SNB-19 CNS = test system: SNB-19 CNS
U251 CNS = test system: U251 CNS
PC-3 prostate = test system: PC-3 prostate
SK-MEL-5 melanoma = test system: SK-MEL-5 melanoma
UACC-62 melanoma = test system: UACC-62 melanoma
LOX IMVI melanoma = test system: LOX IMVI melanoma
SK-MEL-28 melanoma = test system: SK-MEL-28 melanoma

Structure (SMILES)	growth (DU-145 prostate) [%]	growth (K-562 leukemia)	growth (MALME-3M melanoma)	growth (MDA-MB-231 breast)	growth (RXF 393 renal)	growth (SF-268 CNS)	growth (SF-295 CNS)	growth (UACC-257 melanoma)	growth (M14 melanoma)	growth (HCT-15 colon)	growth (HT29 colon)	growth (SNB-75 CNS)	growth (SNB-19 CNS)	growth (U251 CNS)	growth (PC-3 prostate) [%]	growth (SK-MEL-5 melanoma)	growth (UACC-62 melanoma)	growth (LOX IMVI melanoma)	growth (SK-MEL-28 melanoma)
Cc1ccc(Nc2nc(N)nc(Nc3ccc4ccccc4c3)n2)cc1	58.5	20.2%	83.9%	47.9%	27.3%	46.3%	53.3%	54.3%	44%	29.3%	11.2%	25%	61.7%	17.7%	32.7	47.7%	18.4%	38.2%	62%
CCOC(=O)/C=C/c1ccc(C(=O)OCC)[nH]1	73.4	19.4%	73.1%	58.8%	87.3%	69.2%	63%	68.1%	47.6%	24.3%	15%	70.1%	87.7%	39.9%	83.5	8.89% (active)	51%	52.7%	83.8%
CCCCNC(=O)NS(=O)(=O)c1ccc(N2N=C(c3cc(C)ccc3C)CC2c2cc(OC)c(OC)c(OC)c2)cc1 (configuration not stated)	88.9	36.1%	25.3%	79.4%	44.7%	66%	8.51% (active)	59.3%	8.53% (active)	48.6%	72.2%	51.1%	68%	51.3%	36.9	6.28% (active)	49.5%	9.68% (active)	18.6%
Cn1cc(-c2csc(-c3cn(C)c4ncccc34)n2)c2ccccc21	28	14.8%	48.3%	52.2%	19.9%	50.6%	9.79% (active)	61.1%	12.2%	26.5%	6.11% (active)	-4.48% (active)	42.4%	25.1%	35.7	32.6%	47%	36.8%	61.4%
CNc1nc(C)c(-c2nc(Nc3cccc(S(N)(=O)=O)c3)ncc2F)s1	10.9	4.89% (active)	-31.4% (active)	3.09% (active)	-50% (active)	-12.7% (active)	6.78% (active)	-16.4% (active)	-3.19% (active)	1.76% (active)	0.997% (active)	-19.2% (active)	7.87% (active)	4.31% (active)	11.7	-23.3% (active)	-48.6% (active)	0.394% (active)	-38% (active)
O=C(CN1CCN(c2cc3c(cc2F)c(=O)c(C(=O)O)cn3C2CC2)CC1)Nc1nc(-c2ccc(Cl)cc2)cs1	32	25.3%	31.6%	24.6%	23.3%	29.7%	10.8%	7.83% (active)	27.5%	15.7%	10.4%	32.6%	22.5%	8.26% (active)	17.7	10.4%	20.1%	-42.4% (active)	42.6%
O=C([C@@H](COCc1ccccc1)N1C(=O)[C@@H](N2C(=O)OC[C@@H]2c2ccccc2)[C@H]1/C=C/c1ccccc1)N1CCC(CCN2CCCCC2)CC1	100	55.8%	-22.3% (active)	72.6%	88.7%	77.2%	102%	64.1%	97.8%	89.2%	45.5%	90.9%	95.1%	71.5%	67.5	81.6%	95.5%	82.1%	73.2%
c1ccc(-c2nc(N3CCOCC3)c3c4c(sc3n2)CCCCC4)nc1	71.5	58%	32.6%	60.4%	55.4%	65.5%	49.2%	75.7%	67.6%	59.5%	54.5%	45.9%	62.5%	59.9%	41.7	23.4%	56.1%	83.2%	61.8%
